The source of these data is PubChem BioAssay AID2289 (National Center for Advancing Translational Sciences (NCATS), 2010).

In all, about 340,000 compounds went through this assay and about 3,300 (0.97%) were called active. Not shown: some 9% with an inconclusive outcome. The call rests on the fitted dose curve; in most records, active means well fitted inhibition curve with a large enough effect; inconclusive means small, poorly fitted or top-dose-only effect, or effect the other way; inactive means flat fitted curve, though single readings scatter. This is one part of the list.
Potency means the concentration at half of the fitted maximal effect.

The experiment in a line: qHTS Assay for Modulators of miRNAs and/or Inhibitors of miR-21. Further: nearly all actives have a fitted effect of over 55% in size. Conditions: HeLa miR-21-FLuc reporter, luciferase luminescence, 48 h; actives lower the signal. An outline of the steps: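 HeLa cells stably expressing CMV-driven firefly luciferase with a downstream miR-21 binding sequence, endogenously expressing miR-21, were treated with titrations (up to about 40uM final) for 48 hours at 37 degree Celsius. Luciferase luminescence was read after lysis.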
A general note: Quantitative high-throughput screening tests each substance at several concentrations.
Consider `O=C(NCCc1ccccc1)c1nc(-c2cccs2)no1`, for which the Potency was 11.7 µM (active).

Consider `Cc1n[nH]c(=S)n1/N=C/c1ccccc1OCc1ccc(Cl)cc1`, for which the Potency was 14.7 µM (active).

As for `COc1cc(/C=N/n2cnnc2)ccc1OCc1ccc(C)cc1`, the Potency was 4.14 µM (active).

As to `COc1cc(/C=N/n2c(C)n[nH]c2=S)ccc1OCc1ccccc1`, the Potency is 6.56 µM (active).

Take `COc1cc(/C=N/n2cnnc2)ccc1OCc1ccccc1`: the Potency was 18.5 µM (active).

On to `Cc1n[nH]c(=S)n1/N=C/c1ccc(OCc2ccc(Cl)cc2Cl)cc1`, for which the Potency was 16.5 µM (active).

Turning to `CCOC(=O)c1cccc(NC(=O)c2cc(CN3CCCC3)on2)c1`, the Potency was 2.33 µM (active).

Regarding `Cc1cc(C)cc(NC(=O)c2cc(CN3CCCC3)on2)c1`, the Potency is 11.7 µM (active).

With `COc1ccc2c(Sc3ccccc3)c(C(=O)NCCc3ccc(Cl)cc3)[nH]c2c1`, the Potency is 0.464 µM (active).

For `O=C(NCCc1ccccc1)c1ccc(Cl)cc1[N+](=O)[O-]`, the Potency is 8.26 µM (active).

As for `O=C(NCCc1ccccc1)c1cccc([N+](=O)[O-])c1`, the Potency was 8.26 µM (active).

For the compound `COc1ccc(C2N=C(c3ccccc3)NO2)cc1OC` (stereo not drawn), the Potency is 5.21 µM (active).

Take `N#Cc1ccc(C2N=C(c3ccccc3)NO2)cc1` (stereo not drawn): the Potency was 0.585 µM (active).

Regarding `COc1ccccc1-c1nc(COc2ccc(Cl)cc2Cl)no1`, the Potency is 7.36 µM (active).

In the case of `Clc1ccc(OCc2noc(-c3ccsc3)n2)c(Cl)c1`, the Potency is 4.14 µM (active).

Regarding `COc1ccccc1/C=C/C=N/n1c(-c2ccccn2)n[nH]c1=S`, the Potency was 8.26 µM (active).

As for `CCOC(=O)c1c(C)oc2cc(Cl)c(O)c(CN(C)C)c12`, the Potency is 14.7 µM (active).

With `C/C(=N/NC(=O)c1ccc(Br)o1)c1ccc(C)o1`, the Potency was 10.4 µM (active).

`O=C(N/N=C/c1ccc(Br)cc1)c1ccc(Br)o1`: the Potency was 3.29 µM (active).

As to `Cc1ccc(OCc2nc(-c3ccccc3)no2)cc1`, the Potency is 5.21 µM (active).

`COc1cccc(-c2noc(COc3ccccc3Cl)n2)c1`: the Potency was 16.5 µM (active).

Take `COc1ccccc1OCc1nc(-c2cccc(C)c2)no1`: the Potency is 6.56 µM (active).

As for `CSc1nc(O)c(/C=C2\C=Nc3ccccc32)[nH]1`, the Potency was 16.5 µM (active).

Turning to `COc1ccc(/C=C2\OC(=O)c3c(OC)cccc32)cc1OC`, the Potency is 2.93 µM (active).

Consider `COc1cc(/C=C2\OC(=O)c3c(OC)cccc32)ccc1O`, for which the Potency is 7.36 µM (active).

Take `COc1cccc2c1C(=O)O/C2=C/c1ccc2c(c1)OCO2`: the Potency was 0.233 µM (active).

As for `COc1cccc(/C=N/NC(=O)c2cccc(N3CCCC3=O)c2)c1`, the Potency was 5.85 µM (active).

As to `c1csc(-c2nc(N3CCCCC3)no2)c1`, the Potency is 2.93 µM (active).

Turning to `Cc1ccc2c(c1)sc(=NC(=O)c1cccs1)n2C`, the Potency was 0.0521 µM (active).

Take `CCOC(=O)c1sc(=NC(=O)c2ccc(Cl)s2)n(C)c1C`: the Potency was 0.233 µM (active).

With `CCOC(=O)c1sc(=NC(=O)c2ccccc2Br)n(C)c1C`, the Potency is 1.04 µM (active).

For `CCOC(=O)c1sc(=NC(=O)c2cccs2)n(C)c1C`, the Potency was 0.293 µM (active).

`O=C(NC(N1CCOCC1)C(Cl)(Cl)Cl)c1ccco1` (stereo not drawn): the Potency is 2.93 µM (active).

With `O=C(CCc1ccc(S(=O)(=O)NC2CCCCC2)cc1)NCc1ccccn1`, the Potency was 7.36 µM (active).

On to `Cc1cc(-n2c(SCc3ccccc3F)nc3[nH]ncc3c2=O)ccc1Cl`, for which the Potency is 4.65 µM (active).

In the case of `O=c1c2c3c(sc2ncn1-n1cccc1)CCCCC3`, the Potency was 11.7 µM (active).

As for `COc1ccc(OC)c2nc(-c3ccc4c(c3)OCO4)ccc12`, the Potency is 0.736 µM (active).

For the compound `Cc1c(C(=O)c2ccccc2)oc2ccc3ccccc3c12`, the Potency was 2.93 µM (active).

Take `CC(=O)c1cc2c(C)c(C(=O)c3ccccc3)oc2cc1O`: the Potency was 0.521 µM (active).

As to `CCN(CC)S(=O)(=O)c1ccc(-c2cn3ccc(C)cc3n2)cc1`, the Potency is 0.927 µM (active).

With `Cc1cc(/C=C(\C#N)C(=O)Nc2ccccc2F)c(C)[nH]1`, the Potency is 0.521 µM (active).

As to `Cc1ccccc1SCCNC(=O)c1ccccc1Br`, the Potency was 16.5 µM (active).

`O=C(NCCSc1ccccc1)c1ccccc1Cl`: the Potency is 1.65 µM (active).

For `COC(=O)c1sc(NC(=O)CSc2nnnn2C)nc1C`, the Potency is 6.56 µM (active).

For the compound `COC(=O)c1sc(NC(=O)COc2ccccc2)nc1C`, the Potency is 7.36 µM (active).

`CCOC(=O)c1sc(Nc2ccccc2)nc1C`: the Potency was 4.14 µM (active).

In the case of `CNc1nc(C)c(C(=O)OCc2ccccc2)s1`, the Potency is 16.5 µM (active).

For `CCOC(=O)c1sc(NC(=O)c2ccccc2OC)nc1C`, the Potency was 0.261 µM (active).

For `CCOC(=O)c1sc(Nc2ccccc2Cl)nc1C`, the Potency is 4.65 µM (active).

Take `Cc1ccccc1/C=N/NC(=O)c1sccc1C`: the Potency was 1.47 µM (active).

On to `Cc1ccccc1C(=O)N/N=C/c1ccsc1C`, for which the Potency was 2.33 µM (active).

As for `c1ccc(-c2cc(-c3ccccc3)on2)cc1`, the Potency is 1.04 µM (active).

Consider `CCC1CCCCN1C(=O)c1cc(-c2ccc(Cl)c(Cl)c2)on1` (stereo not drawn), for which the Potency is 7.36 µM (active).

On to `O=C(c1cc(-c2ccc(Cl)cc2)on1)N1CCCCCC1`, for which the Potency is 1.47 µM (active).

Take `O=C(c1cc(-c2ccc(Cl)cc2)on1)N1CCCC1`: the Potency is 0.521 µM (active).

In the case of `O=C(c1cc(-c2ccccc2)on1)N1CCCCCC1`, the Potency is 3.29 µM (active).

Consider `O=C(c1ccccc1-c1nc(-c2ccccc2)no1)N1CCCC1`, for which the Potency was 18.5 µM (active).

As for `COc1ccccc1CCC(=O)Nc1ccc(C)cc1Cl`, the Potency is 16.5 µM (active).

Regarding `Cc1ccc(Sc2ncccc2COC(=O)NC(C)C)cc1`, the Potency was 16.5 µM (active).

Consider `O=C1N=C(N2CCOCC2)S/C1=C\C=C/c1ccccc1`, for which the Potency was 10.4 µM (active).

`Nc1ccccc1-c1nc2ccccc2s1`: the Potency is 5.85 µM (active).

As for `Nc1ccc(-c2nc3ccccc3s2)cn1`, the Potency is 1.47 µM (active).

Turning to `CCOC(=O)c1ccc(N2Cc3ccccc3C2=NC(=O)c2cccs2)cc1`, the Potency is 3.29 µM (active).

For the compound `N#Cc1ccc(N2Cc3ccccc3C2=NC(=O)c2cccs2)cc1`, the Potency was 8.26 µM (active).

Take `Cc1ccc2[nH]c3c(=S)nc[nH]c3c2c1`: the Potency was 3.69 µM (active).

On to `Cc1cc(C(=O)N/N=C/c2cccc([N+](=O)[O-])c2)c(C)n1-c1ccccc1`, for which the Potency was 6.56 µM (active).

`O=C(Nc1ccc(Cl)c(Cl)c1)c1ccccc1NC(=O)C1CC=CCC1C(=O)O` (stereo not drawn): the Potency is 6.56 µM (active).

Consider `CC(C)c1ccc(NC(=O)c2ccccc2NC(=O)C2CC=CCC2C(=O)O)cc1` (stereo not drawn), for which the Potency is 3.69 µM (active).

On to `CN(C)C=NC(=O)c1cc(C(=O)c2ccc(C(C)(C)C)cc2)c[nH]1`, for which the Potency is 0.927 µM (active).

`Cn1c(CSc2ccccc2)c(C#N)c2ccccc21`: the Potency is 14.7 µM (active).

In the case of `Cc1ccc(Nc2nc(/N=C/N(C)C)n[nH]2)cc1C`, the Potency is 7.36 µM (active).

On to `Cc1ccc(Nc2nc(/N=C/NO)n[nH]2)cc1C`, for which the Potency was 1.85 µM (active).

Turning to `COCn1c(-c2ccc(OC)cc2)nc2ccccc21`, the Potency is 3.69 µM (active).

Turning to `C=CCn1c(-c2ccc(N)cc2)nc2ccccc21`, the Potency is 4.65 µM (active).

`COCn1c(COc2ccc3ccccc3c2)nc2ccccc21`: the Potency is 2.07 µM (active).

In the case of `O=C(c1cc(-c2ccccc2O)on1)N1CCCCCC1`, the Potency is 2.07 µM (active).

Consider `O=C(c1cc(-c2ccccc2O)on1)N1CCOCC1`, for which the Potency was 13.1 µM (active).

As to `O=C(c1cc(-c2ccccc2O)on1)N1CCCCC1`, the Potency is 0.826 µM (active).

As to `Cc1ccc2c(c1)NC(=O)CC(c1ccccc1)=N2`, the Potency is 13.1 µM (active).

On to `CSc1ccc(/C=C/C(=O)c2c(O)cc(C)oc2=O)cc1`, for which the Potency was 13.1 µM (active).

In the case of `Cc1ccc(NC(=O)CCCNC(=O)c2ccc(Cl)cc2)c(O)c1`, the Potency is 16.5 µM (active).

As to `[O-]/[N+](=C\C=C\c1ccccc1)c1ccccc1`, the Potency was 1.85 µM (active).

As to `CC(=O)Nc1ccc(C(=O)/C=C/c2ccc[nH]2)cc1`, the Potency was 13.1 µM (active).

Regarding `COc1ccc(N2Cc3ccc(OC)c(OC)c3C2=O)cc1`, the Potency is 2.07 µM (active).

Turning to `Cc1cccc(OCC(=O)Nc2ccccc2F)c1`, the Potency is 6.56 µM (active).

As for `Cc1ccc(OCC(=O)Nc2ccccc2F)cc1C`, the Potency is 4.14 µM (active).

With `O=C(CSc1nnc(-c2ccccc2Cl)o1)Nc1ccc2c(c1)OCCO2`, the Potency is 6.56 µM (active).

Take `O=C(CSCc1ccccc1Cl)Nc1ccc2c(c1)OCCO2`: the Potency was 2.07 µM (active).

Take `Cc1nc(NC(=O)CSc2nnc(-c3ccc4c(c3)OCO4)o2)c(Cl)cc1Cl`: the Potency is 16.5 µM (active).

As for `Cc1ccc(NC(=O)CSc2nnc(-c3cccs3)o2)cc1S(=O)(=O)N(C)C`, the Potency is 8.26 µM (active).

As for `Cc1ccc(/C=C/C(=O)NCc2cccs2)c(C)c1`, the Potency is 5.85 µM (active).

As for `COc1ccc(N(/N=C2\Sc3ccccc3C2=O)C(C)=O)cc1`, the Potency is 0.261 µM (active).

As to `O=C(COC(=O)c1ccc[nH]c1=O)NCCc1ccc(Cl)cc1Cl`, the Potency was 1.65 µM (active).

As for `COc1ccc(/C=C/c2nc(-c3ccccc3O)n[nH]2)cc1OC`, the Potency was 4.65 µM (active).

Take `COc1ccc(/C=C/c2nc(-c3ccccc3O)n[nH]2)cc1`: the Potency was 2.33 µM (active).

For the compound `CCc1nc2ccc(C(=O)NCCc3ccco3)cc2nc1CC`, the Potency is 14.7 µM (active).

`COc1cc(C(F)(F)F)ccc1C(=O)NCCc1ccco1`: the Potency was 7.36 µM (active).

Turning to `CC1CCN(C(=O)CSCc2ccc(Cl)cc2)CC1`, the Potency was 11.7 µM (active).

For `O=C(CCSc1ccccc1)N1CCN(c2ccccc2)CC1`, the Potency is 6.56 µM (active).

On to `O=C(CSCc1ccccc1)N1CCN(c2ccccc2)CC1`, for which the Potency was 6.56 µM (active).

Consider `O=C(CCSc1ccccc1)N1CCN(c2ccccc2F)CC1`, for which the Potency was 7.36 µM (active).

On to `Cc1ccc(SCCC(=O)N2CCC(C)CC2)cc1`, for which the Potency is 7.36 µM (active).

Regarding `O=C(O)c1c2c(nc3ccccc13)/C(=C/c1ccc(OC(F)F)cc1)CCC2`, the Potency was 14.7 µM (active).

Take `CN(C)c1ccc(/C=C2\CCCc3c2nc2ccccc2c3C(=O)O)cc1`: the Potency was 4.65 µM (active).

Consider `Cc1ccc2oc(-c3ccc(Cl)c(NC(=O)c4cc5ccccc5o4)c3)nc2c1`, for which the Potency is 5.85 µM (active).

As for `Cc1ccc2oc(-c3ccc(NC(=O)c4cccc(F)c4)c(C)c3)nc2c1`, the Potency was 7.36 µM (active).

With `Cc1ccc2oc(-c3ccc(C)c(NC(=O)c4ccc(-c5ccccc5[N+](=O)[O-])o4)c3)nc2c1`, the Potency is 8.26 µM (active).

As to `Cc1cc2nc(-c3ccc(NC(=O)C(C)C)cc3)oc2cc1C`, the Potency is 0.369 µM (active).
